# Mdm2 MdmX PPI: inhibitors of human Mdm2-MdmX association, primary screen, cell-based, luminescence, split luciferase, SaOS-2, uHTS | inhibition, % at 8 µM | Protein Mdm4 (Homo sapiens) + E3 ubiquitin-protein ligase Mdm2 (Homo sapiens), … | SaOS-2 split-luciferase Mdm2/MdmX complementation | actives 3% (n = 330,000);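 active means inhibition of at least 50% at 8 µM in the primary screen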
# Target sequence (O15151 whole entry, looked up): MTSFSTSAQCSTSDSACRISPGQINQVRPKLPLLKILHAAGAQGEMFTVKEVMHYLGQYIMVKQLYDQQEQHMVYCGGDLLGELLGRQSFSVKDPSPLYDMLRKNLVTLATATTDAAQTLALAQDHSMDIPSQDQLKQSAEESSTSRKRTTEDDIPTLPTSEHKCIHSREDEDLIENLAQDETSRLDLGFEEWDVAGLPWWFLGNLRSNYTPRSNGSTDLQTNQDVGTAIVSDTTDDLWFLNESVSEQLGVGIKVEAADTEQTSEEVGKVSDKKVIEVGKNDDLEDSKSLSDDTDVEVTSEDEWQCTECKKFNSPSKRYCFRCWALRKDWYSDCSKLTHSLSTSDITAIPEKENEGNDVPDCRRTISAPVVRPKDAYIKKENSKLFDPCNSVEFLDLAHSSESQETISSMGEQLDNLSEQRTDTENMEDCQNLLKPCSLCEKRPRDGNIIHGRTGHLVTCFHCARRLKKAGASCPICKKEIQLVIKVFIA
# Target sequence (Q00987 whole entry, looked up): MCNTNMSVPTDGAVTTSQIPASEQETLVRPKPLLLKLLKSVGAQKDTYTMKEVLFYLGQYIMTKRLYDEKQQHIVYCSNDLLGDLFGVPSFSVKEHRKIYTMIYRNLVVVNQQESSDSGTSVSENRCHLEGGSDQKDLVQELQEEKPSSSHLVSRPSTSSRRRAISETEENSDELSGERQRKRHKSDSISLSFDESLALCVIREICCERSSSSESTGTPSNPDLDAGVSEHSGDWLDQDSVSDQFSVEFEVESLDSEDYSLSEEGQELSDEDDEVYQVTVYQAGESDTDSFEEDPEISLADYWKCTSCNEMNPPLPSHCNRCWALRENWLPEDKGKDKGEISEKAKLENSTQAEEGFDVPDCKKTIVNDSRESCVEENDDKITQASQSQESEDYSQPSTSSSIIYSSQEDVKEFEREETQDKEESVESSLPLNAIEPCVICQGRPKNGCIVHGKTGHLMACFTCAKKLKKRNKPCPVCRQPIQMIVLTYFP
# tim10-1 inh: growth inhibitors of tim10-1 mutant yeast, primary screen, luminescence, uHTS; inhibition, % at 20 µM; S. cerevisiae tim10-1 ts strain growth, BacTiter-Glo, 24 h; actives 2.2% (n = 330,000); AID 463190, 2010;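 active means inhibition of at least 40%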;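 further: mutant grown at 25 °C; 0% = DMSO wells with yeast and 100% = wells holding no yeast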
# MPTP block: mitochondrial permeability transition pore inhibitors, primary screen, biochemical, isolated mouse mitochondria, absorbance; Ca2+ swelling absorbance, 30 min; inhibition, % at 10 µM; actives 1.4% (n = 360,000); AID 602449, 2012;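 active means inhibition of 50% or more, scaled per plate between neutral and stimulator controls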;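 further: 0% = DMSO wells given calcium and 100% = 1 mM EGTA wells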
# TIM10 inh: growth inhibitors of isogenic TIM10 control yeast, primary screen, counter-screen for tim10-1 yeast inhibitor project, luminescence, uHTS; S. cerevisiae TIM10 strain growth, BacTiter-Glo luminescence, 24 h; inhibition, % at 10 µM; actives 1.4% (n = 330,000); AID 463195, 2010;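 active means inhibition of 40% or more at the single tested concentration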;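 further: wild-type TIM10 isogenic control strain grown at permissive 25 °C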
# tim23-1 inh: growth inhibitors of tim23-1 mutant yeast, primary screen, luminescence, uHTS; AID 463212, 2010; inhibition, % at 20 µM; S. cerevisiae tim23-1 growth, BacTiter-Glo luminescence, 24 h; actives 1.3% (n = 330,000);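 active means growth inhibition of the mutant yeast at or above 50%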;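 further: temperature-sensitive mutant grown at 25 °C; plate controls were DMSO-treated mutant yeast for no effect and medium wells lacking yeast for full effect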
# tim10 confirm: growth inhibitors of wild-type TIM10 yeast, confirmation, counter-screen for tim10-1 synthetic lethality project, single concentration, luminescence, S. cerevisiae; shares compounds with TIM10 inh; S. cerevisiae tim10 strain growth, BacTiter-Glo luminescence, 24 h; inhibition, % at 10 µM; actives 63% (n = 4,600); AID 463215, 2010;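 active means inhibition of yeast growth at or above a set limit in either of two replicates at 10 µM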;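 further: this counterscreen used the strain with wild-type TIM10; 0% = yeast with DMSO and 100% = medium wells lacking yeast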
# Starred values were filed as active, the others as inactive; x = no result given. An excerpt weighted towards active compounds, which were near 6.3% of everything screened.
SMILES,Mdm2 MdmX PPI,tim10-1 inh,MPTP block,TIM10 inh,tim23-1 inh,tim10 confirm
O=C(Nc1ccc(NC(=O)c2cccs2)cc1)c1ccc(Br)o1,-13.3,-20.4,1.8,5.9,42.1,x
CC(C)(C)OC(=O)NCc1ccc(CNC(=O)c2nc[nH]c2C(=O)NCc2ccc(CNC(=O)OC(C)(C)C)cc2)cc1,16.8,21.2,1.0,5.2,12.4,x
COc1cccc(NC(=O)Nc2cccn(Cc3ccccc3)c2=O)c1,30.0,6.9,0.0,43.8*,30.4,28.0*
Cc1ccccc1NC(=S)NC(=O)CCc1ccccc1,1.4,25.8,0.0,44.2*,44.4,35.5*
Cc1ccc(CN2CCC[C@]3(N[C@H](c4ccc(C)cc4)[C@@H]4C(=O)N(C)C(=O)[C@@H]43)C2=O)cc1,x,x,-0.1,x,x,x
Nc1c(C(=O)Nc2ccc(F)cc2)sc2nc(-c3ccco3)ccc12,-23.4,30.9,1.0,48.6*,46.0,48.3*
Cc1ccccc1C(=O)N1CCC1(C)C(=O)NC(C)C (stereo unspecified),x,x,0.6,x,x,x
CCNC(=O)C1CCCN(C(=O)c2c(-c3ccccc3)noc2C)CC1 (stereo unspecified),x,x,-1.8,x,x,x
O=C(CN1CCN(S(=O)(=O)c2ccccc2)CC1)Nc1cccc(C(F)(F)F)c1,20.4,31.3,2.0,40.8*,8.0,7.6
CCOC(=O)CN1C=C(c2ccc3ccccc3n2)C(C[N+](=O)[O-])c2ccccc21 (stereo unspecified),23.4,27.5,-10.7,56.6*,29.7,61.9*
CSc1ncnc2c1ncn2CCCNc1ccc(C)c(C)c1,x,x,0.4,x,x,x
CCOC(=O)[C@]12CCC=C1N(Cc1ccccc1)C(=O)[C@H](CC(=O)N1CCN(C(=O)c3ccco3)CC1)C2,x,x,0.6,x,x,x
CCCCCOC(=O)c1ccc(NC(=O)c2ccco2)cc1,-14.7,14.9,1.4,40.7*,28.9,17.1
COCCNC(=O)C1(C)CCCN(C(=O)c2ccccc2C(F)(F)F)C1 (stereo unspecified),x,x,-0.9,x,x,x
CC1(Oc2cccc(F)c2)CCN(Cc2ccc(-c3ccccn3)cc2)C1 (stereo unspecified),x,x,-0.1,x,x,x
CC(C)NC(=S)NC(c1ccccc1)(c1ccccc1)c1ccccc1,49.8,33.7,-0.7,45.3*,43.7,48.5*
Cc1ccc(S(=O)(=O)C[C@@H]2OC[C@H](Cc3ccccc3)N2S(=O)(=O)c2ccc(C)cc2)cc1,x,x,5.9,x,x,x
Cc1ccc(C(=O)Oc2ccc(C(=O)COC(=O)C3CC(=O)N(Cc4ccco4)C3)cc2)cc1 (stereo unspecified),-23.9,39.5,0.9,40.6*,21.0,13.3
Cc1cc(C)n(CC(=O)N2c3ccccc3Sc3ccc(C(F)(F)F)cc32)n1,-15.7,39.4,2.2,41.9*,40.4,26.9
O=[N+]([O-])/C=C/c1cn(Cc2ccccc2)c2ccccc12,33.8,34.8,-6.7,46.5*,43.7,56.1*
Cc1c(C(=O)NCc2ccc(F)cc2)c(-c2ccccc2)nn1-c1ccccc1,14.9,28.0,1.3,43.3*,26.4,36.9*
CC(C)(C)c1ccc(C(=O)NC(=S)NCc2cccnc2)cc1,15.0,37.8,-0.1,40.8*,45.3,30.4*
Cc1nc(N)nc(N)c1Oc1ccc(Cl)cc1,x,x,2.7,x,x,x
Nc1ccc(C(=O)OCc2nc3c(ccc4ccccc43)[nH]2)cc1,-51.2,29.5,-5.4,47.6*,34.5,-3.1
Cc1cc(C)nc(SCC(=O)N/N=C/C=C/c2ccccc2)n1,11.9,27.5,2.8,-8.9,10.7,x
SMILES,Mdm2 MdmX PPI,tim10-1 inh,MPTP block,TIM10 inh,tim23-1 inh,tim10 confirm
N/C(Cc1ccc([N+](=O)[O-])cc1)=N\OC(=O)c1ccco1,1.6,21.3,-1.1,26.8,26.2,x
CC(C)(C)c1cc(O)c(C(C)(C)C)cc1O,-23.4,31.5,x,46.9*,45.8,42.0*
O=C(Cn1cc(/C=C\[N+](=O)[O-])c2ccccc21)Nc1ccccc1,30.8,37.9,21.7,42.7*,37.6,55.2*
CCCNC(=O)C1(C)CCN(C(=O)c2cccc(C(F)(F)F)c2)C1 (stereo unspecified),x,x,0.2,x,x,x
CN1CCN(c2ccc(CNC(=O)C3(C)Cc4c(-c5ccc6c(c5)OCO6)ccnc4O3)cc2)CC1 (stereo unspecified),x,x,-0.3,x,x,x
CCCNC(=O)C1(C)CCCN(Cc2csc(-c3ccccc3)n2)C1 (stereo unspecified),x,x,0.9,x,x,x
CC1/C(=N/O)CC(c2ccccc2)N(C)C1c1ccccc1 (stereo unspecified),0.5,26.8,-0.5,51.6*,20.2,55.4*
O=C(Nc1ccc(C(=O)NCc2ccc(F)cc2)cc1)C1=CSCCO1,-22.8,30.3,0.2,0.8,27.2,x
Cc1cc(O)cc2c(=O)c3ccccc3sc12,-11.4,36.0,0.2,60.3*,20.9,55.4*
Cc1ccc(C)c(NC(=O)C(Sc2ncnc3ccccc23)c2ccccc2)c1 (stereo unspecified),27.6,24.0,3.7,21.4,8.1,x
O=C(Nc1ccnn1C1CCN(C(=O)c2cccnc2)CC1)c1cccc(F)c1,x,x,-1.1,x,x,x
CC(=O)NCCNc1nc2cc(-c3ccccc3CO)sc2c(=O)n1C,x,x,0.5,x,x,x
CCOC(=O)c1c(Cc2cccc(Cl)c2)c[nH]c1C,23.1,30.2,4.7,24.1,8.6,x
COc1cc(/C=C/c2cc[n+](C)cc2)ccc1OCC(=O)Nc1ccc(Cl)c(Cl)c1,48.9,3.8,-1.5,42.1*,21.5,15.8
Cc1cccc(Cn2c(=O)c3c(nc4n3CCCN4Cc3ccccc3)n(C)c2=O)c1,10.3,39.4,0.1,55.4*,37.0,1.2
CCCN1CCC(N(CCc2ccccc2)Cc2ccccc2)CC1,15.4,-77.7,1.1,-149.0,-70.6,x
Clc1ccccc1CNCc1ccc2c(c1)OCO2,x,x,-0.1,x,x,x
CC(C)N1CCC(C)(C(=O)Nc2ccccc2Oc2ccccc2)C1 (stereo unspecified),x,x,0.6,x,x,x
CC(C)CC(=O)NC(=S)Nc1nc(-c2cccc3ccccc23)cs1,6.7,35.6,2.5,47.2*,15.1,-18.6
CCN(Cc1ccccc1)S(=O)(=O)c1c(C)[nH]c(C)c1C(=O)N1CCCC1,12.1,-6.9,-2.6,52.5*,-4.5,-4.9
COc1cc2c(cc1OC)CN(C(=O)c1ccc([N+](=O)[O-])o1)CC2,13.0,35.0,1.3,68.4*,30.7,75.0*
CC(C)n1c(N2CCN(C(=O)Nc3ccccc3)CC2)nc2ccccc21,-12.6,19.6,3.9,44.0*,24.3,43.2*
COCCCNC(=S)N/N=C/c1ccc2ccccc2c1,15.7,16.3,3.2,41.0*,35.0,37.3*
CCCCNC(=O)[C@]1(C)CCC[C@@]2(C)C3CC[C@@]4(C)C[C@]3(CCC21)CC4=O (stereo partly specified),17.3,-2.0,-0.3,59.4*,26.6,14.9
